According to publication PMC4552634, “A New Set of Chemical Starting Points with Plasmodium falciparum Transmission-Blocking Potential for Antimalarial Drug Discovery” (PLoS ONE, 2015):
In all, about 13,000 compounds went through this assay and about 3,200 (25%) showed an effect of 50% or more. The list shows a part of the results.

test system: P. falciparum stage V gametocytes; design: BacTiter-Glo ATP luminescence viability of purified stage V gametocytes in 384-well plates, per cent inhibition versus DMSO; details: 48 h, 5 µM; inhibitor

SMILES	% Inhibition [%]
CS(=O)(=O)CCNCc1cccc(-c2ccc3c(Nc4cc(O)c(Cl)cc4F)ccnc3c2)c1 [TCMDC-138435]	-21.48
CC(=O)CCc1ccc(OCCN(Cc2ccccc2C(F)(F)F)c2ccc(C#N)c(C(F)(F)F)c2)cc1 [TCMDC-135737]	23.15
CS(=O)(=O)Cc1ccc(Nc2nccc(-c3c(-c4cccc(C(=O)Nc5c(F)cccc5F)c4)nn4ccccc34)n2)cc1 [TCMDC-135742]	-95.17
Cc1cc(N[C@@H](CC(C)C)C(=O)NCCc2ccccc2)nc(Nc2ccccc2)n1 [TCMDC-134742]	-5.247
O=C(CC1SC(N2N=C(c3cccs3)CC2c2ccccc2)=NC1=O)Nc1ccc(Cl)cc1 (stereo not drawn) [TCMDC-124762]	14.18
O=C(Nc1ccc([N+](=O)[O-])cc1)c1nn(-c2ccccc2)cc1N=Cc1cccc(O)c1 [TCMDC-124108]	-28.07
C#CCN(Cc1ccc2nc(N)[nH]c(=O)c2c1)c1ccc(C(=O)N[C@@H](CCC(=O)O)C(=O)O)cc1 [TCMDC-131823]	-7.091
COc1cccc(C2CCCN(CCCCNC(=O)c3ccc(NC(=O)c4ccc(Cl)cc4)cc3)C2)c1 (stereo not drawn) [TCMDC-138283]	16.5
CN1CCC(Oc2cc(CN3CC[C@H](NC(=O)c4ccc(Cl)c(Cl)c4)C3)ccc2I)C1 (stereo partly drawn) [TCMDC-140266]	15.84
O=C(Nc1cccc(-c2ccc(CN3CCCC3)cc2)c1)c1cccc(Cl)c1 [TCMDC-132643]	24.88
Cc1cc(N[C@@H](CC(C)C)C(=O)NCc2cccs2)nc(NCCc2cccs2)n1 [TCMDC-134815]	136.3
O=C(Nc1cccc(-c2nn3ccccc3c2-c2ccnc(Nc3cccc(N4CCCC4=O)c3)n2)c1)c1cc(F)ccc1F [TCMDC-135850]	10.23
O=S(=O)(NCCN1CCCC1)c1ccc(-c2ccc(CNC3Cc4ccccc4C3)cc2)cc1 [TCMDC-132229]	60.05
Cc1ccc(C)c2sc(N(CCCn3ccnc3)C(=O)C=Cc3cccs3)nc12 [TCMDC-124923]	12.01
Cc1ccccc1OCC(O)CNC1CCC(NCC(O)COc2ccccc2C)CC1 (stereo not drawn) [TCMDC-125142]	150
CS(=O)(=O)c1cccc(-c2cnc(N)c3cc(-c4ccc5c(c4)OCO5)ccc23)c1 [TCMDC-134515]	-1.728
Clc1cccc(CNC2CCN(CC3CCCCC3)CC2)c1 [TCMDC-141659]	7.676
O=C(NCC1CCN(Cc2cccc(C(F)(F)F)c2)C1)c1cc(-c2cccc(C(F)(F)F)c2)cs1 (stereo not drawn) [TCMDC-134483]	53.9
COC(=O)c1ccc(CC(C)NCC(O)c2cccc(OCc3ccccc3)c2)cc1 (stereo not drawn) [TCMDC-131486]	29.25
O=C(O)C(F)(F)F.OCCN1CCN(Cc2ccc(-c3ccc(-c4nc5ccccc5[nH]4)cc3)cc2)CC1 [TCMDC-133025]	-7.938
N#Cc1cc(N(CCCOc2cccc(OC(F)(F)F)c2)Cc2ccccc2C(F)(F)F)ccc1C(F)(F)F [TCMDC-132783]	-11.19
Cc1cccc2[nH]c(-c3cccc(-c4cccc(NC(=O)NCc5cccc(F)c5)c4)c3)nc12 [TCMDC-133291]	37.78

SMILES	% Inhibition [%]
Oc1cc(-c2nc(-c3ccccc3)[nH]c2-c2ccncc2)ccc1Cl [TCMDC-139660]	-47.58
CN1CCCC1CCNC(=O)[C@H](CC1CCCCC1)NC(=O)c1ccc(O)c(-c2ccc(Cl)c(Cl)c2)c1 (stereo partly drawn) [TCMDC-140855]	48.17
CCCN1CCN(CCNc2c3ccccc3nc3ccccc23)CC1 [TCMDC-137549]	102.5
CCN(CC)CCN(Cc1ccc(-c2ccc(C(F)(F)F)cc2)cc1)C(=O)Cn1c(CCc2cc(F)cc(F)c2F)nc(=O)c2ccccc21 [TCMDC-140955]	88.67
COc1cc2nc(N3CCC(CNC(=O)c4ccc(-c5cccc(C#N)c5)cc4)CC3)nc(N)c2cc1OC [TCMDC-138730]	76.59
O=C(NC1CCC(N2CCN(c3cccc4[nH]ccc34)CC2)CC1)c1cc2cccnc2[nH]1 (stereo not drawn) [TCMDC-134216]	-40.15
CN(C)c1ccc(CN2CCC(CNC(=O)c3cc(-c4cccc(C(F)(F)F)c4)cs3)C2)cc1 (stereo not drawn) [TCMDC-134452]	29.06
COc1c(C2CCN(CCCCNC(=O)c3cc(-c4ccc(Cl)cc4)oc3C)CC2)ccc2c1CCCC2 [TCMDC-134696]	7.674
COc1cc(NC(=O)/C=C/c2cc(F)cc(F)c2F)cc(OCCN2CCC3(CC2)OCCO3)c1 [TCMDC-140933]	-20.54
Fc1ccc2nc(-c3ccc(-c4ccc(CN5CCN(CCN6CCOCC6)CC5)cc4)cc3)[nH]c2c1 [TCMDC-133926]	-0.4105
COc1ccc(CC(=O)NC(CCN2CCC3(CCc4ccccc43)CC2)c2ccc(Cl)c(Cl)c2)cc1 (stereo not drawn) [TCMDC-141762]	-72.25
c1cnc2ccc(NCc3ccc(-c4ccc(CNC5CCCC5)cc4)cc3)cc2c1 [TCMDC-140727]	45.47
Cc1cccc2[nH]c(-c3cccc(-c4ccc(NC(=O)COC(C)C)cc4)c3)nc12 [TCMDC-137038]	26.32
COc1ccc(Cl)cc1-c1nc(C(=O)NCCN2CCCCC2)c(C(C)C)s1 [TCMDC-133715]	16.92
COc1cccc(-c2ccc(C(=O)NC3CCN(Cc4ccc(C(C)(C)C)cc4)CC3)s2)c1 [TCMDC-134353]	-20.06
COc1cc(OC)c(NC(=O)C2c3ccccc3C(=O)N(C)C2c2cccs2)cc1Cl (stereo not drawn) [TCMDC-125447]	95.47
CCNc1cc(C(=O)N[C@@H](Cc2ccccc2)[C@H](O)CNC2CCC(C)(C)CC2)cc(N2CCCCS2(=O)=O)c1 [TCMDC-135108]	43.04
Cc1cc(N(C)C)nc(Nc2ccc(NC(=O)COc3ccccc3)cc2)n1 [TCMDC-124975]	-15.54
CCn1c(-c2nonc2N)nc2c(-c3cccc(Cl)c3)ncc(OCCCNCc3cnc(C)nc3N)c21 [TCMDC-135956]	99.17
NC(N)=NN=Cc1c2ccccc2c(Cl)c2cc(Cl)ccc12 [TCMDC-137903]	96.19
CCCC(C)NC(=O)[C@H](CC1CCCCC1)NC(=O)c1ccc(O)c(-c2ccc(OC)cc2)c1 (stereo partly drawn) [TCMDC-140801]	27.46
CC(Cc1ccc(OCCOc2ccccc2)cc1)NCC(O)c1cccc(Cl)c1 (stereo not drawn) [TCMDC-138939]	12.28

SMILES	% Inhibition [%]
O=C(Cn1c(SCc2cccc(F)c2F)cc(=O)c2ccccc21)N(CCc1cnc[nH]1)Cc1ccc(-c2ccc(C(F)(F)F)cc2)cc1 [TCMDC-141484]	44.33
CCOc1ccc(-c2noc(-c3c[nH]c4ccccc4c3=O)n2)cc1 [TCMDC-125156]	27.36
Cc1ccccc1Cn1ccc2c3c(N)nc(N)nc3ccc21 [TCMDC-137812]	70.17
COc1ccc(Nc2ncc3c(-c4cccc(NC(=O)CC(C)C)c4)c[nH]c3n2)cc1OC [TCMDC-135246]	51.08
FC(F)(F)c1cccc(Nc2nc(-n3ccnc3)nc(-n3ccnc3)n2)c1 [TCMDC-123871]	5.028
CN1CCC(N(Cc2ccc(-c3cnc(NCc4ccccc4)nc3)cc2)S(=O)(=O)c2ccccc2)CC1 [TCMDC-137158]	31.68
CC1(C)Cc2c(oc3ncn(CCn4cnc5oc6c(c5c4=N)CC(C)(C)SC6)c(=N)c23)CS1 [TCMDC-125795]	-5.815
O=C(Nc1cccc(CN2CCCN(Cc3ccc4c(c3)OCO4)CC2)c1)c1ccc(-c2ccccc2)cc1 [TCMDC-134593]	-55.86
COc1cc(NC(=O)c2sc(-c3ccc(Cl)cc3)cc2NC(=O)c2cccc(N(C)C)c2)ccc1OCCN1CCCC1 [TCMDC-135403]	72.06
COc1ccc(F)cc1-c1cccc(CNC2CCN(CC3Cn4c(=O)ccc5ccc(F)c3c54)CC2)c1 (stereo not drawn) [TCMDC-134406]	-45.9
O=C(NCC1CCN(CC2CCCCC2)C1)c1cc(-c2cccc(C(F)(F)F)c2)cs1.O=C(O)C(F)(F)F (stereo not drawn) [TCMDC-134422]	101.5
CN1CCC(NCc2cccc(-c3ccc(S(=O)(=O)NCc4ccccc4)cc3)c2)CC1 [TCMDC-132213]	49.72
O=S(=O)(NCCN1CCCC1)c1ccc(-c2ccc(CN3Cc4ccccc4C3)cc2)s1 [TCMDC-132286]	9.199
Cc1cccc2nc(-c3cccc(-c4cccc(CNCCc5ccncc5)c4)c3)[nH]c12.O=C(O)C(F)(F)F [TCMDC-132844]	3.347
O=C(NCC1CCN(C/C=C/c2ccccc2)CC1)Nc1ccc(Oc2ccccc2)cc1 [TCMDC-139153]	95.36
CC(C)(C)Nc1cc(C(=O)N[C@@H](Cc2ccccc2)[C@H](O)CNC2CCOCC2)cc(N2CCCCS2(=O)=O)c1 [TCMDC-135686]	8.531
COc1cc(OC)cc(C(=O)Nc2ccc(Nc3nc(C)cc(N(C)C)n3)cc2)c1 [TCMDC-124726]	23.32
COc1ccc(NC(=O)Nc2ccc(-c3ccncc3)c(C(F)(F)F)c2)cc1N1CCN(C)CC1 [TCMDC-139213]	-9.659
O=C(Nc1ccc(Cn2ncc(N3CCCNCC3)c(Cl)c2=O)cc1)Nc1ccc(C(F)(F)F)cc1 [TCMDC-133328]	-22.6
Cc1nc2c(-n3cc(Cn4ccnc4)c4ccccc43)ncnc2n1-c1ccc(Cl)cc1Cl [TCMDC-136514]	37.26
COc1ccc2ncc(OC)c(CCN3CC[C@@H](NCc4ccc5c(n4)NC(=O)CS5)[C@H](O)C3)c2n1 [TCMDC-134668]	10.18
c1ccc(-c2[nH]ncc2Nc2ccnc3ccccc23)nc1 [TCMDC-138641]	-8.718
